Laboratory results from PubChem BioAssay AID1159580 (chemical genetic matrix, 2015).
“And” between values parts separate entries of the source, which are not always exact repeats. Equal values may be shown once. The whole screen tested about 5,500 compounds, of which about 2,000 (36%) were called active. Roughly 18% stayed inconclusive and do not appear here. No stated cut-off is given here; in the data, active means normalized growth mostly below about 0.91 (no sharp cut-off); inconclusive means no clear call, values can overlap the other calls; inactive means mostly above about 0.92. The list shows a part of the results.

Test: chemical genetic growth profiling, strain panel (AID 1159580);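 further: tested at 20 µM; growth read once vehicle control cultures reached saturation at 30 °C; 1 = growth at the plate median or of vehicle wells; lower values mean less growth of the strain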
Details: S. cerevisiae deletion strains, growth OD

Measured: normalized growth

COc1cc(/C=C/C(=O)O)ccc1O
inactive: locus YAL021C, strain ccr4, hits give low values 1 | locus YAL026C, strain drs2, hits give low values 1.01 | locus YAL030W, strain snc1, hits give low values 1.01 | locus YBL061C, strain skt5, hits give low values 1.01 | locus YBR009C, strain hhf1, hits give low values 1.02 | locus YBR021W, strain FUR4, hits give low values 1.01 | locus YBR023C, strain chs3, hits give low values 1.01 | locus YBR171W, strain sec66, hits give low values 1.01 | locus YBR229C, strain ROT2, hits give low values 1.01 | locus YBR231C, strain swc5, hits give low values 1.01 | locus YBR279W, strain paf1, hits give low values 1.01 | locus YCL011C, strain gbp2, hits give low values 1.01 | locus YCL016C, strain dcc1, hits give low values 1.01 | locus YCL029C, strain bik1, hits give low values 0.977 | locus YCL061C, strain MRC1, hits give low values 1.02 | locus YCL069W, strain vba3, hits give low values 0.998 | locus YCR088W, strain abp1, hits give low values 1.01 | locus YDL005C, strain med2, hits give low values 1.02 | locus YDL035C, strain GPR1, hits give low values 1.01 | locus YDL040C, strain nat1, hits give low values 1 | locus YDL074C, strain BRE1, hits give low values 1 | locus YDL101C, strain DUN1, hits give low values 1.02 | locus YDL185W, strain tfp1, hits give low values 0.971 | locus YDL192W, strain arf1, hits give low values 0.986 | locus YDR001C, strain nth1, hits give low values 1.01 | locus YDR069C, strain doa4, hits give low values 1.03 | locus YDR101C, strain arx1, hits give low values 0.961 | locus YDR137W, strain rgp1, hits give low values 1.01 | locus YDR150W, strain NUM1, hits give low values 1 | locus YDR159W, strain sac3, hits give low values 0.98 | locus YDR162C, strain NBP2, hits give low values 0.992 | locus YDR195W, strain ref2 0.966 | locus YDR297W, strain sur2, hits give low values 1.01 | locus YDR318W, strain mcm21, hits give low values 0.997 | locus YDR334W, strain swr1, hits give low values 1.01 | locus YDR335W, strain msn5, hits give low values 1.01 | locus YDR388W, hits give low values 0.979 | locus YDR392W, strain spt3, hits give low values 0.985 | locus YDR502C, strain sam2, hits give low values 0.984 | locus YEL003W, strain gim4, hits give low values 1 | locus YEL037C, strain rad23, hits give low values 1.01 | locus YEL061C, strain CIN8 (second series), hits give low values 1.01 | locus YEL061C, strain CIN8, hits give low values 0.972 | locus YER015W, strain faa2, hits give low values 1.01 | locus YER016W, strain bim1, hits give low values 1 | locus YER110C, hits give low values 0.981 | locus YER111C, strain swi4, hits give low values 1.01 | locus YER155C, strain BEM2 (second series), hits give low values 0.999 | locus YER155C, strain BEM2, hits give low values 1 | locus YER167W, strain BCK2, hits give low values 0.973 | locus YFR010W, strain ubp6, hits give low values 1.01 | locus YGL078C, strain dbp3, hits give low values 0.983 | locus YGL086W, strain mad1, hits give low values 0.952 | locus YGL167C, strain pmr1, hits give low values 1.01 | locus YGL173C, strain kem1, hits give low values 1.01 | locus YGL227W, strain vid30, hits give low values 1.01 | locus YGL240W, strain doc1, hits give low values 1.02 | locus YGL248W, strain PDE1, hits give low values 1.02 | locus YGL253W, strain hxk2, hits give low values 0.997 | locus YGR135W, strain pre9, hits give low values 0.995 | locus YGR252W, strain gcn5, hits give low values 1.07 | locus YHR013C, strain ard1, hits give low values 0.996 | locus YHR027C, strain rpn1, hits give low values 1 | locus YHR030C, strain SLT2, hits give low values 0.993 and 1.02 | locus YHR079C, strain IRE1 (second series), hits give low values 0.972 | locus YHR079C, strain IRE1, hits give low values 1.05 | locus YHR094C, strain hxt1, hits give low values 0.966 | locus YHR129C, strain ARP1, hits give low values 1 | locus YHR142W, strain chs7, hits give low values 1.01 | locus YHR200W, strain rpn10, hits give low values 0.989 | locus YIL066C, strain RNR3, hits give low values 1 | locus YIL073C, strain SPO22, hits give low values 0.99 | locus YIL125W, strain kgd1, hits give low values 0.968 | locus YIR030C, strain dcg1, hits give low values 0.983 | locus YJL092W, strain hpr5, hits give low values 1.01 | locus YJL095W, strain BCK1 (second series), hits give low values 1.01 | locus YJL095W, strain BCK1, hits give low values 1.03 and 1 | locus YJL115W, strain asf1, hits give low values 1.01 | locus YJL129C, strain trk1, hits give low values 1.01 | locus YJL134W, strain LCB3, hits give low values 0.999 | locus YJL154C, strain vps35, hits give low values 1 | locus YJL164C, strain tpk1, hits give low values 1 | locus YJL166W, strain qcr8, hits give low values 1.02 | locus YJL168C, strain set2, hits give low values 0.984 | locus YJL187C, strain SWE1 (second series), hits give low values 1.01 | locus YJR043C, strain POL32, hits give low values 1.03 | locus YJR066W, strain TOR1, hits give low values 0.995 | locus YKL009W, strain mrt4, hits give low values 1.01 | locus YKL068W, hits give low values 0.974 | locus YKL085W, strain MDH1 (second series), hits give low values 0.977 | locus YKL085W, strain MDH1, hits give low values 0.977 | locus YKL160W, strain elf1, hits give low values 1.01 | locus YKL190W, strain CNB1, hits give low values 0.995 | locus YKR001C, strain vps1, hits give low values 0.967 | locus YKR026C, strain gcn3, hits give low values 1.02 | locus YKR091W, strain srl3, hits give low values 1.01 | locus YLL001W, strain dnm1, hits give low values 1.01 | locus YLL026W, hits give low values 1.01 | locus YLL041C, strain sdh2, hits give low values 1.01 | locus YLR027C, strain aat2, hits give low values 1.01 | locus YLR039C, strain RIC1, hits give low values 0.99 | locus YLR058C, strain SHM2, hits give low values 1.01 | locus YLR102C, strain apc9, hits give low values 0.98 | locus YLR113W, strain HOG1, hits give low values 0.958 | locus YLR221C, strain rsa3, hits give low values 1.01 | locus YLR258W, strain gsy2, hits give low values 1.01 | locus YLR262C, strain YPT6 (second series), hits give low values 1.01 | locus YLR262C, strain YPT6, hits give low values 1.01 | locus YLR268W, strain sec22, hits give low values 0.967 | locus YLR320W, strain mms22, hits give low values 1 | locus YLR330W, strain CHS5, hits give low values 1.01 | locus YLR342W, strain FKS1 (second series), hits give low values 1.02 | locus YLR342W, strain FKS1, hits give low values 1.02 | locus YLR357W, strain rsc2, hits give low values 1.01 | locus YLR370C, strain arc18, hits give low values 1.02 | locus YLR371W, strain rom2, hits give low values 0.936 | locus YLR384C, strain iki3, hits give low values 1.01 | locus YLR418C, strain cdc73, hits give low values 0.968 | locus YML016C, strain PPZ1, hits give low values 1.01 | locus YML032C, strain rad52, hits give low values 1.01 | locus YML120C, strain ndi1, hits give low values 1 | locus YML124C, strain tub3, hits give low values 0.984 | locus YMR058W, strain fet3, hits give low values 1.02 | locus YMR078C, strain ctf18, hits give low values 0.984 | locus YMR125W, strain sto1, hits give low values 1 | locus YMR129W, hits give low values 1.01 | locus YMR205C, strain PFK2, hits give low values 1.01 | locus YMR223W, strain ubp8, hits give low values 1.01 | locus YMR231W, strain pep5, hits give low values 1.01 | locus YMR263W, strain SAP30, hits give low values 1 | locus YMR307W, strain GAS1, hits give low values 0.99 | locus YNL067W, strain RPL9B, hits give low values 1 | locus YNL071W, strain lat1, hits give low values 1 | locus YNL183C, strain NPR1, hits give low values 1 | locus YNL209W, strain ssb2, hits give low values 1.01 | locus YNL233W, strain BNI4, hits give low values 1.01 | locus YNL248C, strain rpa49, hits give low values 1.01 | locus YNL250W, strain rad50, hits give low values 0.995 | locus YNL271C, strain bni1, hits give low values 1 | locus YNL298W, strain CLA4, hits give low values 0.981 | locus YNL307C, strain MCK1, hits give low values 0.977 | locus YNL322C, strain KRE1 (second series), hits give low values 1.01 | locus YNL322C, strain KRE1, hits give low values 0.999 | locus YNR049C, strain mso1, hits give low values 1.01 | locus YNR052C, strain pop2, hits give low values 0.991 | locus YOL012C, strain htz1 0.646 | locus YOL147C, strain pex11, hits give low values 0.969 | locus YOR001W, strain rrp6, hits give low values 1.06 | locus YOR061W, strain CKA2, hits give low values 1.01 | locus YOR069W, strain VPS5, hits give low values 0.995 | locus YOR070C, strain gyp1, hits give low values 1.01 | locus YOR080W, strain dia2, hits give low values 1.01 | locus YOR083W, strain WHI5, hits give low values 1.02 | locus YOR106W, strain vam3, hits give low values 1.03 | locus YOR136W, strain idh2, hits give low values 0.974 | locus YOR144C, strain elg1, hits give low values 0.977 | locus YOR184W, strain ser1, hits give low values 1.01 | locus YOR231W, strain MKK1, hits give low values 1.03 | locus YOR265W, strain rbl2, hits give low values 1 | locus YOR270C, strain vph1, hits give low values 0.994 | locus YOR290C, strain snf2, hits give low values 1.01 | locus YOR316C, strain cot1, hits give low values 0.981 | locus YPL051W, strain arl3, hits give low values 1.01 | locus YPL078C, strain atp4, hits give low values 1.02 | locus YPL106C, strain sse1, hits give low values 1.01 | locus YPL240C, strain hsp82, hits give low values 1.02 | locus YPL241C, strain CIN2, hits give low values 0.999 | locus YPL256C, strain CLN2, hits give low values 1 | locus YPR119W, strain clb2, hits give low values 0.975 | locus YPR141C, strain kar3, hits give low values 0.975 | locus YPR163C, strain tif3, hits give low values 0.977 | locus YPR167C, strain met16, hits give low values 0.992 | strain wtn01, hits give low values 0.968
